Measurements: PubChem BioAssay (Tox21)
Values joined by “and” are separate entries in the source; they are usually repeats but may differ in a detail not shown here. Identical values can stand only once. Records with an inconclusive call do not appear. The source holds several records for some structures; these can differ, active in one and inactive in another. Active and inactive are the calls of the source. Unless noted, calls come from the whole dose curve; as a rule, active = well fitted curve in the direction sought with a large enough effect in the repeat runs; inconclusive = weak or mixed curves; inactive = no such curve, though single readings can be large; an effect the other way counts as inactive or inconclusive.

Key:
[1] = qHTS assay to identify small molecule agonists of the hypoxia (HIF-1) signaling pathway - cell viability counter screen (AID 1224844; calls by dose curve; note: nearly all actives have a fitted effect of over 50% in size; note: potency is the fitted concentration of half-maximal effect)
How it was run: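 Multiplexed with the HRE beta-lactamase assay, this viability read used CellTiter-Glo luminescence (30 min, RT) on HRE-bla ME-180 cells treated 17 hrs with compounds in 0.5% dialyzed FBS medium.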

[2] = qHTS assay to identify small molecule agonists of H2AX (AID 1224845; active = well fitted activation curve with a large enough effect in the signal ratio in the repeat runs, not every such curve was filed as active; the % refers to the signal ratio)
How it was run: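 Phospho-H2AX Ser139 measured by HTRF (ex 320 nm; em 665 and 620 nm) after 24 hr antibody incubation. Compounds, 15 concentrations, 0.76% DMSO, were applied to CHO-K1 cells for 3hr at 37C before lysis.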

[3] = qHTS assay to identify small molecule agonists of H2AX - cell viability counter screen (AID 1224847; calls by dose curve; note: nearly all actives have a fitted effect of over 30% in size; note: potency is the fitted concentration of half-maximal effect)
How it was run: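 Wild-type CHO-K1 cells (10% FBS medium) were plated overnight at 37C, exposed to compounds at 15 concentrations for 3 hr at 37C (0.76% DMSO final), and viability was read as CellTiter-Glo luminescence after 30 min at room temperature.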

[4] = qHTS assay to identify small molecule antagonists of the estrogen related receptor (ERR) signaling pathway from Tox21 library (AID 1224848); note: nearly all actives have a fitted effect of over 50% in size; note: potency is the fitted concentration of half-maximal effect
How it was run: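 Antagonist-mode screen of the Tox21 10K library in an NTP-provided ERR reporter cell line; 18 h compound exposure at 37 C, luminescence measured with ONE-Glo.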

[5] = qHTS assay to identify small molecule agonists of the estrogen related receptor (ERR) signaling pathway from Tox21 library (AID 1224849; calls by dose curve; note: nearly all actives have a fitted effect of over 15% in size); conditions: ERR reporter cell line, ONE-Glo luciferase, 18 h
How it was run: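 Six hours post-seeding at 37 C/5% CO2, ERR cells receive DMSO-solubilised compounds; after 18 h at 37 C, ONE-Glo reagent is applied and luminescence recorded.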

[6] = qHTS RealTime-Glo MT Cell Viability Assay in HepG2 cells - 24 hour (AID 1224867); note: nearly all actives have a fitted effect of over 50% in size; note: potency is the fitted concentration of half-maximal effect
How it was run: (§1)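 Cell number in HepG2 cultures estimated from NanoLuc luminescence generated by metabolic reduction of a prosubstrate by living cells. The homogeneous, nonlytic format allowed repeated reads at 0, 8, 16, 24, 32 and 40 h of compound exposure.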

[7] = qHTS RealTime-Glo MT Cell Viability Assay in HEK293 cells - 32 hour (AID 1224868); note: nearly all actives have a fitted effect of over 50% in size; note: potency is the fitted concentration of half-maximal effect
How it was run: (§2)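 Homogeneous bioluminescent viability format in HEK293 cells (600 cells/well). Following 5 h at 37 C/5% CO2, 23 nL compound was pintooled; the signal was measured repeatedly during 40 h incubation.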

[8] = A CellTox Green Cytotoxicity Assay to monitor cytotoxicity in HEK293 cells - 0 hour (AID 1224869); note: nearly all actives have a fitted effect of over 50% in size
How it was run: (§3)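 Seeding of HEK293 cells together with cytotoxicity dye preceded a 5 h incubation at 37 C/5% CO2. Test compounds in DMSO were then added and fluorescence monitored across 40 h.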

[9] = qHTS RealTime-Glo MT Cell Viability Assay in HepG2 cells - 40 hour (AID 1224870); note: nearly all actives have a fitted effect of over 50% in size; note: potency is the fitted concentration of half-maximal effect
How it was run: (§4)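 Real-time viability: cells seeded at 600 per well together with NanoLuc and cell-permeant prosubstrate, compounds added after 5 h incubation. Luminescence tracked at 0, 8, 16, 24, 32 and 40 h of exposure.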

[10] = A CellTox Green Cytotoxicity Assay to monitor cytotoxicity in HEK293 cells - 40 hour (AID 1224871); note: nearly all actives have a fitted effect of over 45% in size; note: potency is the fitted concentration of half-maximal effect
How it was run: as §3

[11] = qHTS RealTime-Glo MT Cell Viability Assay in HepG2 cells - 8 hour (AID 1224873); note: nearly all actives have a fitted effect of over 55% in size; note: potency is the fitted concentration of half-maximal effect
How it was run: as §4

[12] = qHTS RealTime-Glo MT Cell Viability Assay in HEK293 cells - 40 hour (AID 1224874); conditions: RealTime-Glo luminescence; max response: stronger effect = lower value; note: nearly all actives have a fitted effect of over 50% in size; note: potency is the fitted concentration of half-maximal effect
How it was run: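 Tox21 screen in HEK293 using RealTime-Glo MT chemistry, with cells and reagent co-dispensed. Luminescence proportional to viable cell number was captured at intervals during 40 h compound exposure at 37 C.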

[13] = A CellTox Green Cytotoxicity Assay to monitor cytotoxicity in HEK293 cells - 24 hour (AID 1224875); note: nearly all actives have a fitted effect of over 45% in size
How it was run: as §3

[14] = A CellTox Green Cytotoxicity Assay to monitor cytotoxicity in HepG2 cells - 16 hour (AID 1224876); note: nearly all actives have a fitted effect of over 45% in size; note: potency is the fitted concentration of half-maximal effect
How it was run: (§5)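 Nonlytic assay: viable cells exclude the dye, so fluorescence scales with cell death. HepG2 at 600 cells/well, compounds added after 5 h, signal read across 40 h.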

[15] = A CellTox Green Cytotoxicity Assay to monitor cytotoxicity in HepG2 cells - 24 hour (AID 1224878); note: nearly all actives have a fitted effect of over 45% in size; note: potency is the fitted concentration of half-maximal effect
How it was run: as §5

[16] = A CellTox Green Cytotoxicity Assay to monitor cytotoxicity in HepG2 cells - 40 hour (AID 1224879); note: nearly all actives have a fitted effect of over 40% in size; note: potency is the fitted concentration of half-maximal effect
How it was run: as §5

[17] = qHTS assay to identify small molecule agonists of the hypoxia (HIF-1) signaling pathway (AID 1224846; active = well fitted activation curve with a large enough effect in the signal ratio in the repeat runs, not every such curve was filed as active; the % refers to the signal ratio)
How it was run: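 Hypoxia-pathway activation was scored as increased beta-lactamase from an HRE-controlled reporter in ME-180 cells; plated at 2,000 cells per well with 0.5% dialyzed FBS, they were exposed 17 hrs to compounds and then given CCF4-AM.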

[18] = qHTS RealTime-Glo MT Cell Viability Assay in HEK293 cells - 16 hour (AID 1224872); note: nearly all actives have a fitted effect of over 50% in size; note: potency is the fitted concentration of half-maximal effect
How it was run: as §2

[19] = qHTS RealTime-Glo MT Cell Viability Assay in HepG2 cells - 32 hour (AID 1224877); note: nearly all actives have a fitted effect of over 55% in size; note: potency is the fitted concentration of half-maximal effect
How it was run: as §1
% is set by controls: 0 for no effect and ±100 for the full control effect.

O=C=Nc1ccc(Cc2ccc(N=C=O)cc2)cc1
inactive: Potency [1] | outcome [2] | Potency [3] | Potency [4] | activity change, positive = activation ([5]; at 42.5 µM (top of the series)) 2.14% | activity change, positive = activation ([5]; at 92.4 µM (top of the series)) -19.6% | Potency [6] | Potency [7] | Potency [8] | Potency [9] | Potency [10] | Potency [11] | max response [12] -12.4% and 1.24% | Potency [13] | Potency [14] | Potency [15] | Potency [16]

Nc1ccc(Nc2ccccc2)cc1
active: Potency [3] 89.8 µM and 50.5 µM | Potency [7] 48.5 µM | Potency [12] 48.5 µM
inactive: Potency [1] | Potency [17] | Potency [6] | Potency [8] | Potency [9] | Potency [10] | Potency [11] | Potency [13] | Potency [14] | Potency [15] | Potency [16]

C#C[C@]1(O)CC[C@H]2[C@@H]3CCC4=Cc5oncc5C[C@]4(C)[C@H]3CC[C@@]21C
inactive: Potency [1] | outcome [2] | activity change, positive = activation ([5]; at 42.5 µM (top of the series)) -54.8% | activity change, positive = activation ([5]; at 92.4 µM (top of the series)) -70.8% | Potency [8] | Potency [13] | Potency [14] | Potency [15] | Potency [16]
active: Potency [3] 89.8 µM | Potency [4] 24.3 µM and 23.7 µM | Potency [10] 49 µM

CC(C)OB(OC(C)C)OC(C)C
inactive: Potency [1] | Potency [17] | Potency [3] | Potency [4] | activity change, positive = activation ([5]; at 92.4 µM (top of the series)) -0.608% and 0.13% | Potency [6] | Potency [7] | Potency [8] | Potency [9] | Potency [10] | Potency [18] | Potency [11] | max response [12] -5.59% and -12.5% | Potency [13] | Potency [14] | Potency [15] | Potency [16]

COc1ccc(OC)c(C(O)CNC(=O)CN)c1 (stereo unspecified)
inactive: Potency [1] | Potency [3] | Potency [4] | activity change, positive = activation ([5]; at 42.5 µM (top of the series)) -0.419% | activity change, positive = activation ([5]; at 92.4 µM (top of the series)) -28% | Potency [6] | Potency [7] | Potency [8] | Potency [9] | Potency [10] | Potency [18] | Potency [11] | max response [12] 2.49% and 0.0352% | Potency [13] | Potency [14] | Potency [15] | Potency [16]

COc1ccccc1/C=C/C=O
inactive: Potency [1] | outcome [2] | Potency [17] | Potency [3] | Potency [6] | Potency [8] | Potency [9] | Potency [10] | Potency [18] | Potency [11] | Potency [13] | Potency [14] | Potency [19] | Potency [15] | Potency [16]

CN(C)CCC=C1c2ccccc2CCc2ccccc21
active: Potency [1] 38.9 µM | Potency [14] 24.5 µM | Potency [15] 38.9 µM and 23.9 µM | Potency [16] 55 µM and 43.6 µM and 26.8 µM
inactive and 43.6 µM (active): Potency [6]
inactive: outcome [2] | Potency [8] | Potency [10] | Potency [18] | Potency [11] | Potency [13]
inactive and 54.9 µM (active): Potency [9]
113 µM (active) and inactive: Potency [3]

CC(C)Oc1ccc2c(=O)c(-c3ccccc3)coc2c1
active: activity change, positive = activation ([5]; at 42.5 µM (top of the series)) 38.2% and 33.2%
inactive: Potency [1] | Potency [17] | Potency [3] | Potency [4] | Potency [6] | Potency [8] | Potency [9] | Potency [10] | Potency [11] | Potency [13] | Potency [14] | Potency [19] | Potency [15] | Potency [16]

CCCCc1oc2ccccc2c1C(=O)c1cc(I)c(OCCN(CC)CC)c(I)c1
inactive: activity change, positive = activation ([5]; at 42.5 µM (top of the series)) -36% and -39.6% | Potency [8]
active: Potency [1] 27.8 µM and 21.3 µM | Potency [3] 80.7 µM and 43.8 µM | Potency [4] 48.9 µM and 29.8 µM | Potency [6] 39.2 µM and 23.9 µM | Potency [7] 34.9 µM and 23.9 µM | Potency [9] 39.2 µM | Potency [10] 44 µM | Potency [18] 39.2 µM and 21.3 µM | Potency [11] 39.2 µM | Potency [14] 44 µM | Potency [19] 39.2 µM and 23.9 µM | Potency [15] 39.2 µM | Potency [16] 31.1 µM and 26.8 µM

CC(C)=CCCC(C)CCO (stereo unspecified)
inactive: Potency [1] | Potency [17] | Potency [3] | Potency [6] | Potency [7] | Potency [8] | Potency [9] | Potency [10] | Potency [18] | Potency [11] | max response [12] -3.95% and 4.54% | Potency [13] | Potency [14] | Potency [19] | Potency [15] | Potency [16]

S=C(NC1CCCCC1)NC1CCCCC1
15.1 µM (active) and inactive: Potency [4]
active: Potency [7] 15.2 µM and 21.9 µM
inactive: outcome [2] | Potency [17] | Potency [3] | activity change, positive = activation ([5]; at 92.4 µM (top of the series)) -59.4% and -64.8% | Potency [6] | Potency [8] | Potency [9] | Potency [10] | Potency [11] | Potency [13] | Potency [14] | Potency [15] | Potency [16]

CC(C)(C)NC(=O)[C@H]1CC[C@H]2[C@@H]3CC[C@H]4NC(=O)C=C[C@]4(C)[C@H]3CC[C@]12C
inactive: Potency [1] | outcome [2] | Potency [3] | Potency [6] | Potency [7] | Potency [8] | Potency [9] | Potency [10] | Potency [11] | max response [12] -25.2% and -19.5% | Potency [13] | Potency [14] | Potency [19] | Potency [15] | Potency [16]
